The values below come from PubChem BioAssay (EPA / NIEHS).

Structures are written as SMILES. Active and inactive are the calls of the source. The calls were made as follows: active = hit-call score of the fitted dose curve at least 0.9, where 1 is the maximum; inactive = score below 0.9.

Read-out in this test: Interferon-gamma inducible Protein 10 (IP10), CXCL10 (gene 3627)
The experiment in a line: BSK_KF3CT_IP10: BioMAP Diversity Plus: KF3CT Assay for Interferon-gamma inducible Protein 10 (IP10) Biomarker Activity (AID 2283068). Particulars: primary human keratinocytes with fibroblasts; actives raise or lower the signal. How it is done: BSK_KF3CT is a cell-based, multiplexed-readout assay that uses keratinocytes and foreskin fibroblasts, a human skin primary cell co-culture, with measurements taken at 24 hours after chemical dosing in a 96-well plate.BSK_KF3CT_IP10 is an assay component measured in the BSK_KF3CT assay. It measures IP-10 antibody related to regulation of gene expression using ELISA technology.Data from the assay component BSK_KF3CT_IP10 was analyzed into 1 assay endpoint. This assay endpoint, BSK_KF3CT_IP10, was analyzed with bidirectional fitting relative to DMSO as the negative control and baseline of activity. Using a type of binding reporter, gain or loss-of-signal activity can be used to understand changes in the signaling as they relate to the gene CXCL10. Furthermore, this assay endpoint can be referred to as a primary readout, because this assay has produced multiple assay endpoints where this one serves a signaling function. To generalize the intended target to other relatable targets, this assay endpoint is annotated to the cytokine intended target family, where the subfamily is chemotactic factor.
The levels of cell surface (or secreted, indicated by the prefix "s") biomarker endpoints were measured by ELISA. Overt cytotoxicity to cells in confluent adherent cultures (all systems other than the BT system) was assessed by measuring total protein levels using sulforhodamine B (SRB) staining in parallel cultures at the time of biomarker measurements, indicated as SRB endpoints. For proliferation assays for adherent cell types, individual cell types are cultured at sub-confluence and relative cell numbers quantified by SRB staining at time points optimized for each system (48 h: 3C and CASM3C systems; 72 h: BT and HDF3CGF systems; 96 h: SAg system). SRB was performed by staining cells with 0.1% SRB after fixation with 10% TCA and reading wells at 560 nm.Viability and proliferation of PBMC (T cells) was quantified by Alamar Blue reduction for the SAg and BT systems. For PBMC viability (referred to as PBMC Cytotoxicity within the assay endpoint names), cells were plated (75,000/well in a 96-well plate) and then chemical samples added for 1 h before addition of activators, SEB and TSST-1 (20 ng/mL final concentration each). Cells were incubated for 90 h. Then, Alamar Blue (20 uL/well) (Invitrogen, Cat DAL1100) was added for 6 h, and the plates were read with a fluorescence microplate reader at 546/580 nm (excitation/emission). For PBMC proliferation, cells were plated and activated as above but incubated for only 16 h prior to addition of Alamar Blue. Plates were read after 6 h.
On to `O=C(O)c1ccccc1-n1cc(C(=O)O)c(=O)c2cc(Nc3c(F)cc(F)cc3Cl)c(Cl)cc21`, for which the outcome was inactive.

A word on the AC50: it is the concentration at which the activity in the assay is half-maximal. Turning to `Cc1cc(F)ccc1-c1cc(N2CC[C@@H](O)[C@H]2CO)ncc1N(C)C(=O)C(C)(C)c1cc(C(F)(F)F)cc(C(F)(F)F)c1`, the AC50 was 13.2 µM (active).

For the molecule `Cc1ccc(C(C)C)cc1`, the outcome was inactive.

In the case of `CC1=CC(=O)/C(=C(/C)O)C(=O)O1`, the result was inactive.

As for `CN1C(=O)N(c2ccccc2Br)Cc2cnc(Nc3ccc4c(c3)OCC(CO)O4)nc21` (stereo not given), the AC50 is 21.6 µM (active).

Take `CC(C)(C)c1csc(-c2cc3cc(OCc4ccccc4CC(=O)O)ccc3o2)n1`: the AC50 is 9.6 µM (active).

As to `Oc1ccc2ccccc2c1`, the result was inactive.

For the molecule `CCOC(=O)O[C@H](C)OC(=O)c1ccc2c(c1)cc(C(=O)NC1CCN(C(C)C)CC1)n2Cc1cc(-c2ccc(Cl)s2)on1`, the AC50 is 10.4 µM (active).

Consider `CN(C)c1ccc(C(=C2C=CC(=[N+](C)C)C=C2)c2ccc(N(C)C)cc2)cc1`, for which the AC50 was 8.28 µM (active).

Turning to `Clc1cc(Cl)c2c(c1)N=C1CCCCCN1C2`, the result was inactive.

`O=C1CCC(C2CCCCC2)CC1`: the AC50 is 31.5 µM (active).

For `Cc1occc1C(=O)Nc1ccc(C(=O)N2CCC(F)(F)/C(=C\C(=O)N3CCC(N4CCCCC4)CC3)c3ccccc32)cc1`, the result was inactive.

Take `Cc1oc2c(NC(=O)c3c(Cl)cccc3Cl)cccc2c1C(C)(C)O`: the result was inactive.

Regarding `CCCCCCCCCC(=O)O`, the result was inactive.

`CCCCCCCCN(C)CCCCCCCC`: the result was inactive.

With `Cc1ncc(CO)c(CO)c1O`, the outcome was inactive.

Consider `CN(C[C@@H](CC[N+]12CCC(C3CCCCC3)(CC1)CC2)c1ccc(Cl)c(Cl)c1)C(=O)c1cc(C(F)(F)F)cc(C(F)(F)F)c1`, for which the AC50 was 7.78 µM (active).

On to `CCN(Cc1cccc(S(=O)(=O)O)c1)c1ccc(C(=C2C=CC(=[N+](CC)Cc3cccc(S(=O)(=O)O)c3)C=C2)c2ccccc2S(=O)(=O)[O-])cc1`, for which the result was inactive.

For the molecule `CCO[Si](CCCNC(N)=O)(OCC)OCC`, the outcome was inactive.

On to `C[C@]12CC[C@@H]3c4ccc(O)cc4CC[C@H]3[C@@H]1CC[C@H]2O`, for which the outcome was inactive.

For the molecule `CC1(C)NC(=O)N(c2ccc([N+](=O)[O-])c(C(F)(F)F)c2)C1=O`, the result was inactive.

As to `CCCCCc1ccc(N)cc1`, the half-maximal activity concentration (AC50) was 22 µM (active).

With `CC(C)(C)c1cc(/C=C2\SC(N)=NC2=O)cc(C(C)(C)C)c1O`, the half-maximal activity concentration (AC50) was 9.94 µM (active).

In the case of `CCCCCCCCCCCCO`, the concentration at half-maximal activity (AC50) was 37.7 µM (active).

On to `Clc1ccccc1C(c1ccccc1)(c1ccccc1)n1ccnc1`, for which the AC50 is 8.61 µM (active).

Consider `C[C@]12CC[C@@H]3c4ccc(O)cc4CC[C@H]3[C@@H]1CCC2=O`, for which the outcome was inactive.

Regarding `CC[C@H](NC(=O)c1cc(F)ccc1NS(=O)(=O)c1cccc2cccnc12)c1ccccc1`, the outcome was inactive.

For the molecule `O=c1ccc2ccccc2o1`, the outcome was inactive.

Turning to `CCCCCCCCOc1ccc(C(=O)c2ccccc2)c(O)c1`, the result was inactive.

For `COc1ccc2cc(S(=O)(=O)N[C@H](CC(=O)N[C@H](Cc3ccc(CN4[C@H](C)CCC[C@@H]4C)cc3)C(=O)N(C)C(C)C)c3ccc4c(c3)OCO4)ccc2c1`, the AC50 is 29.3 µM (active).

Regarding `CCCCCCCCCCCC[N+](C)(C)C`, the AC50 is 36 µM (active).

Consider `CC/C(=C(/CC)c1ccc(O)cc1)c1ccc(O)cc1`, for which the AC50 is 17.7 µM (active).

On to `Oc1ccccc1`, for which the outcome was inactive.

With `Cc1cccc2ccccc12`, the result was inactive.

Regarding `NCc1cccc(C2CCN(C(=O)c3ccc(C#Cc4ccccc4F)o3)CC2)c1`, the concentration at half-maximal activity (AC50) was 12.4 µM (active).

Take `O=C(O)Cn1c(=O)n(Cc2ccc(Br)cc2F)c(=O)c2ccc(Cl)cc21`: the outcome was inactive.

For the molecule `CC(O)CC(C)(C)O` (stereo not given), the outcome was inactive.

Regarding `CC(C)(O)c1ccc(CNC(=O)c2cccnc2Oc2ccc3nonc3c2)cc1`, the result was inactive.

Regarding `CC[C@@H]1C[C@H](N(Cc2cc(C(F)(F)F)cc(C(F)(F)F)c2)C(C)=O)c2cc(C(F)(F)F)ccc2N1C(=O)OC(C)C`, the result was inactive.

Take `CCCCOC(=O)CC(CC(=O)OCCCC)(OC(C)=O)C(=O)OCCCC`: the outcome was inactive.
